Among the data in PubChem BioAssay (NCI) are growth values, retold here.

This is part of a sample that, as a whole, favours compounds with a hit. Of some 83,000 tested, about 20% had one in any assay.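 Percent growth is the endpoint: 0 to 100 indicates growth inhibition (40 means 60% inhibition), 0 means no net growth, and negative values indicate cell death.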 A number with no mark means an inactive call. Activity calls are given as the source filed them. How the source made its calls: active means growth percent below 10; inactive means the rest.

In the experiment the test system is HL-60(TB) leukemia. Kind of experiment: NCI-60 one-dose screen, 48 h (100 = growth as untreated, 0 = no growth, -100 = all killed). Particulars: 10 µM unless noted.
In the case of `CCCCC/C=C\C/C=C/CCCCCCCCNC(=O)Nc1ccc([N+](=O)[O-])cc1`, the growth was 4.75% (active).

Consider `Nc1cccc(-c2nc3sccn3c2-c2ccnc(NCCCNS(=O)(=O)c3ccc(C(F)(F)F)cc3)n2)c1`, for which the growth is -18.5% (active). Consider `CCCCNC(=O)c1ccc2c(c1)nc(-c1ccccc1)n2C1CCCCC1`, for which the growth is 115%.

`Cc1cccnc1NC(=S)Nc1ncccc1C`: the growth is 136%.

Turning to `Cn1c(=O)c2c(nc(NC3=NS(=O)(=O)c4ccccc43)n2Cc2ccccc2)n(C)c1=O`, the growth was 112%. Turning to `O=c1oc2ccccc2cc1-c1csc(N=Nc2c(O)[nH]c3ccc(Cl)cc23)n1`, the growth is 105%.

As to `COc1ccc(-c2cc(/C=C/C(=O)c3ccc(N)cc3)[nH]n2)cc1`, the growth is -23% (active). In the case of `COc1ccccc1/C=C1\Oc2cc(OCCN3CCCC3)ccc2C1=O`, the growth is 97.1%.

Take `COc1ccc(/C=C(/C(=O)n2cnnn2)c2cc(OC)c(OC)c(OC)c2)cc1`: the growth was 4.64% (active). Turning to `COc1ccc(-c2nc(-c3nc4ccc(OC)cc4[nH]3)c3ccccn23)cc1`, the growth is 52.1%. The result for `COc1ccc(C2=CN3CC=CCC3CC2=O)cc1` (stereo not given) reads 110%; that for `O=S(=O)(Nc1cccc(Cl)c1)c1ccc(-c2cnc(C3CC3)o2)cc1`, 2.04% (active). With `COc1cc(C#Cc2ccc(=O)oc2C#Cc2ccccc2)cc(OC)c1OC`, the growth is 34.2%. Consider `CCCCCCCCCCCCCC1=NCCN1CCO`, for which the growth was 2.28% (active).

`COc1ccc(-c2nc(-c3ccccc3)c(-c3ccccc3)[nH]2)cc1OC1CCCC1`: the growth was 83.1%.

Turning to `C=CC(=O)Nc1cc2c(Nc3ccc(F)c(Cl)c3)ncnc2cc1OCCCN1CCOCC1`, the growth was -26.7% (active). The result for `Nc1nc(N)c2cc(CNc3ccc(C(=O)NC(CC(=O)O)C(=O)O)cc3)ccc2n1` (stereo not given) reads 19.4%; that for `O=C(O)c1c(=O)cccc2ssc12`, -9.53% (active); that for `CCN1CCN(c2nc(NNC(=O)c3ccc(OC)cc3)nc(N3CCN(C(c4ccccc4)c4ccccc4)CC3)n2)CC1`, 18.7%. To `O=C(CN1CCN(c2cc3c(cc2F)c(=O)c(C(=O)O)cn3C2CC2)CC1)Nc1cc(=O)[nH]c(=O)[nH]1` belongs 103%. To `C=C1C(=O)O[C@H]2[C@H]1CC/C(COC(=O)NCCCCNC(=O)OC/C1=C/CC[C@@]3(C)O[C@H]3[C@H]3OC(=O)C(=C)[C@@H]3CC1)=C\CC[C@@]1(C)O[C@@H]21` belongs -50.7% (active); to `COc1ccc(/C=C2/C(=O)ON=C2C)cc1`, 103%; to `O=C(CCN1CCCC1)Nc1ccc2c(NCc3ccccc3)c3ccccc3nc2c1`, -40.8% (active). On to `COCCn1cc(-c2csc(-c3cn(C)c4ccc(Br)cc34)n2)c2cccnc21`, for which the growth was 51.3%.

For `CCCCCCN(CCCCCC)CCCNc1nccc2ccccc12`, the growth was -1.22% (active). Turning to `CCOC(=O)c1c(NC(=O)c2cccc(C(F)(F)F)c2)sc2c(CN(C)C)c(O)ccc12`, the growth was 16.3%.

With `CC(C)=CCc1cc(O)cc2c1OC(C=C(C)C)C1=C2C(=O)C2=C(C1=O)S(=O)(=O)CCN2` (stereo not given), the growth was -31.5% (active). Turning to `Cc1c(C(=O)N[C@H](CO)Cc2ccccc2)[nH]c2ccc(Cl)cc2c1=O`, the growth is 99.7%. Turning to `C=C1C(=O)O[C@H]2[C@H]1CC/C(COC(=O)C(C)c1ccc(CC(C)C)cc1)=C\CC[C@@]1(C)O[C@@H]21` (stereo not given in full), the growth was -9.46% (active). As to `CCN(CC)CCCCCCNc1cccc2cc(Br)cnc12`, the growth was -51.7% (active). For `CC1=C(C(=O)/C=C/c2ccc(N(C)C)cc2)C(c2ccccc2)NC(=S)N1` (stereo not given), the growth is 99.4%. To `N#Cc1cccc(OCc2nc(N)nc(N)c2-c2ccc(Cl)c(Cl)c2)c1` belongs 29.8%; to `COc1cc(/C=C2\CCCC3=C2N=C2SC=NN2C3c2cc(OC)c(OC)c(OC)c2)cc(OC)c1OC` (stereo not given), -1.19% (active); to `CCOc1ccc2nc(SCc3nc4n(n3)S(=O)(=O)c3ccccc3N4C)sc2c1`, 12.9%. In the case of `NC(=S)N/N=C\c1nccc2c(N)cccc12`, the growth is -10.4% (active). To `C#CC(O)c1ccccc1` (stereo not given) belongs 108%; to `Cc1ccccc1Nc1nc2nonc2nc1Nc1cccc(C)c1C`, 69.8%. With `O=C(Oc1cccc2ccccc12)Oc1cccc2ccccc12`, the growth is 88.4%. With `COc1cc(CCN=Cc2ccccc2O)c([N+](=O)[O-])cc1OC`, the growth is 101%. As to `CN(C)CCN(Cc1ccccc1)c1ccccc1`, the growth was 86.6%.
